Here are results for seven compounds from PubChem BioAssay (Tox21).

The nature of experiment [1]: qHTS assay to identify small molecule agonists of the hypoxia (HIF-1) signaling pathway - cell viability counter screen (AID 1224844; calls by dose curve; note: nearly all actives have a fitted effect of over 50% in size). Put shortly:
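HRE-bla ME-180 cells in medium with 0.5% dialyzed FBS were preincubated 5 hrs at 37C, exposed to compounds for 17 hrs, then viability was read as CellTiter-Glo luminescence after 30 min at room temperature, in the reporter wells.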
Background: qHTS replaces the single test concentration by a dilution series.

The nature of experiment [2]: qHTS assay to identify small molecule agonists of the hypoxia (HIF-1) signaling pathway (AID 1224846; active = well fitted activation curve with a large enough effect in the signal ratio in the repeat runs, not every such curve was filed as active; the % refers to the signal ratio). Put shortly:
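HRE-bla ME-180 cells (beta-lactamase reporter under hypoxia response element) were plated at 2,000 cells/well in medium with 0.5% dialyzed FBS, rested 5 hrs, then given compounds in DMSO for 17 hrs at 37C, 5% CO2. Reporter induction was read with CCF4-AM FRET substrate.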

Experiment [3] is described as follows: qHTS assay to identify small molecule agonists of H2AX - cell viability counter screen (AID 1224847; calls by dose curve; note: nearly all actives have a fitted effect of over 30% in size; note: potency is the fitted concentration of half-maximal effect). The method in brief: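 Cytotoxicity counter screen in wild-type CHO-K1 cells: a 3 hr compound treatment at 37C across 15 concentrations, followed by CellTiter-Glo luminescence to gauge viable cells.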
A short description of experiment [4]: qHTS RealTime-Glo MT Cell Viability Assay in HepG2 cells - 24 hour (AID 1224867). Note: nearly all actives have a fitted effect of over 50% in size. Put shortly:
(§1)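 HepG2 suspension premixed with RealTime-Glo reagents is plated at 600 cells per well and left 5 h at 37 C/5% CO2. Compounds in DMSO then go in, and bioluminescence reflecting viable cell number is recorded over 40 h.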

A short description of experiment [5]: qHTS RealTime-Glo MT Cell Viability Assay in HEK293 cells - 32 hour (AID 1224868). Note: nearly all actives have a fitted effect of over 50% in size. Note: potency is the fitted concentration of half-maximal effect. The method in brief: (§2)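 Reads taken at 0, 8, 16, 24, 32 and 40 h from the same wells. HEK293 cells (600/well) carried RealTime-Glo reagents from seeding, with compound added after a 5 h settle at 37 C.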
Experiment [6] can be described thus: A CellTox Green Cytotoxicity Assay to monitor cytotoxicity in HEK293 cells - 0 hour (AID 1224869). Note: nearly all actives have a fitted effect of over 50% in size. The method in brief: (§3)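 HEK293 cells premixed with CellTox Green dye were seeded at 600 cells/well and left 5 h at 37 C/5% CO2 before pin transfer of 23 nL compound in DMSO. Fluorescence from dye bound to dead-cell DNA was read during 40 h treatment.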
Experiment [7] in a line: qHTS RealTime-Glo MT Cell Viability Assay in HepG2 cells - 40 hour (AID 1224870). Note: nearly all actives have a fitted effect of over 50% in size. Put shortly: (§4)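 HepG2 cells (600/well) mixed with RealTime-Glo MT reagent, settled 5 h at 37 C/5% CO2 before compound addition. Nonlytic NanoLuc luminescence from viable-cell prosubstrate reduction read repeatedly during 40 h treatment at 37 C.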
Experiment [8] in a line: A CellTox Green Cytotoxicity Assay to monitor cytotoxicity in HEK293 cells - 40 hour (AID 1224871). Note: nearly all actives have a fitted effect of over 45% in size. Note: potency is the fitted concentration of half-maximal effect. The method in brief: as §3
A short description of experiment [9]: qHTS RealTime-Glo MT Cell Viability Assay in HepG2 cells - 8 hour (AID 1224873). Note: nearly all actives have a fitted effect of over 55% in size. The method in brief: as §4
Experiment [10] in a line: qHTS RealTime-Glo MT Cell Viability Assay in HEK293 cells - 40 hour (AID 1224874). Note: nearly all actives have a fitted effect of over 50% in size. Note: potency is the fitted concentration of half-maximal effect. The note with it: RealTime-Glo luminescence; max response: stronger effect = lower value. Put shortly: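 HEK293 cells mixed with RealTime-Glo reagents (NanoLuc plus cell-permeant prosubstrate) at 600 cells/well, preincubated 5 h at 37 C/5% CO2, then given 23 nL compound in DMSO. Nonlytic luminescence from viable cells was read at 0, 8, 16, 24, 32 and 40 h.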

Experiment [11] is described as follows: A CellTox Green Cytotoxicity Assay to monitor cytotoxicity in HEK293 cells - 24 hour (AID 1224875). Note: nearly all actives have a fitted effect of over 45% in size. Put shortly:
as §3

Experiment [12] can be described thus: A CellTox Green Cytotoxicity Assay to monitor cytotoxicity in HepG2 cells - 16 hour (AID 1224876). Note: nearly all actives have a fitted effect of over 45% in size. The method in brief: (§5)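 HepG2 cells were seeded together with the CellTox Green dye at 600 cells/well, left 5 h at 37 C/5% CO2, then given compounds in DMSO. Fluorescence from dye bound to dead-cell DNA was read repeatedly over 40 h of treatment at 37 C.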
Experiment [13] can be described thus: qHTS RealTime-Glo MT Cell Viability Assay in HepG2 cells - 32 hour (AID 1224877). Note: nearly all actives have a fitted effect of over 55% in size. Put shortly: as §1
Experiment [14] in a line: A CellTox Green Cytotoxicity Assay to monitor cytotoxicity in HepG2 cells - 24 hour (AID 1224878). Note: nearly all actives have a fitted effect of over 45% in size. Put shortly:
as §5

Experiment [15] is described as follows: A CellTox Green Cytotoxicity Assay to monitor cytotoxicity in HepG2 cells - 40 hour (AID 1224879). Note: nearly all actives have a fitted effect of over 40% in size. Put shortly: as §5
Experiment [16] can be described thus: qHTS assay to identify small molecule agonists of H2AX (AID 1224845; active = well fitted activation curve with a large enough effect in the signal ratio in the repeat runs, not every such curve was filed as active; the % refers to the signal ratio). The method in brief: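 Wild-type CHO-K1 cells, plated overnight, exposed 3hr at 37C to 15 concentrations (0.76% DMSO final). Lysed, then HTRF anti-pH2AX (S139) cryptate and anti-H2AX-d2 antibodies, 24 hr room temperature; 665/620 nm emission read.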
Experiment [17] is described as follows: qHTS assay to identify small molecule antagonists of the estrogen related receptor (ERR) signaling pathway from Tox21 library (AID 1224848). Note: nearly all actives have a fitted effect of over 50% in size. Note: potency is the fitted concentration of half-maximal effect. Put shortly:
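Luminescent reporter read-out (ONE-Glo) from NTP's ERR cell line after 18 h treatment at 37 C with DMSO-dissolved Tox21 compounds; cells pre-plated 6 h beforehand at 2,000 per well.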

The nature of experiment [18]: qHTS assay to identify small molecule agonists of the estrogen related receptor (ERR) signaling pathway from Tox21 library (AID 1224849; calls by dose curve; note: nearly all actives have a fitted effect of over 15% in size). The note with it: ERR reporter cell line, ONE-Glo luciferase, 18 h; at 92.4 µM (top of the series) unless noted. The method in brief:
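ERR reporter cell line (NTP) seeded, rested 6 h at 37 C/5% CO2, then pinned with Tox21 compounds in DMSO. After 18 h at 37 C, ONE-Glo luciferase luminescence was read following 30 min at room temperature.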

Experiment [19] in a line: qHTS RealTime-Glo MT Cell Viability Assay in HEK293 cells - 16 hour (AID 1224872). Put shortly:
as §2

SMILES strings stand for the structures. Records with an inconclusive call do not appear. Some structures have more than one record in an assay (separate samples or runs), and their calls can disagree. Active and inactive are the calls of the source. Unless noted, calls come from the whole dose curve; as a rule, active = well fitted curve in the direction sought with a large enough effect in the repeat runs; inconclusive = weak or mixed curves; inactive = no such curve, though single readings can be large; an effect the other way counts as inactive or inconclusive.
% is set by controls: 0 for no effect and ±100 for the full control effect.

Turning to `COc1c(C(C)(C)C)cc([N+](=O)[O-])c(C)c1[N+](=O)[O-]`, the Potency result in [1], in [3], in [4], in [5], in experiment [6] and in experiment [7] was “inactive” in each case. Besides, the Potency entry in experiment [8], in experiment [9], in [11], in experiment [12], in [13] and in experiment [14] was “inactive” in each case. The Potency result in [15] was “inactive”. The compound was classed as inactive in experiment [2]. The max response in [10] was 1.56% (inactive).
In the case of `CCOP(=S)(Oc1ccc([N+](=O)[O-])cc1)c1ccccc1` (stereo not drawn), the Potency result in [1], in [16], in experiment [17], in [4], in experiment [5] and in [6] was “inactive” each time. The Potency result in experiment [7], in experiment [8], in experiment [19], in experiment [9], in [11] and in [12] was “inactive” throughout. In addition, the Potency entry in experiment [13], in experiment [14] and in [15] was “inactive” each time. Also, the compound was called inactive in [2]. In addition, the activity change, positive = activation in experiment [18] was 24.4% (active). The max response in experiment [10] was 9.18% (inactive).
On to `O=Cc1ccc(Cl)cc1Cl`, for which the Potency entry in experiment [1], in experiment [3], in experiment [17], in [4], in [5] and in experiment [6] was “inactive” in each case. The Potency entry in [8], in experiment [9], in experiment [11], in [12], in [13] and in experiment [14] was “inactive” throughout. For the same compound, in experiment [15], the Potency result was “inactive”. Moreover, the call in experiment [2] was inactive. Also, the activity change, positive = activation in experiment [18] is -10.7% (inactive). In [10], the max response was -1.06% (inactive).
Take `CCCCCCCCCCOC(=O)c1ccccc1C(=O)OCCCCCCCCCC`: the Potency result in experiment [1], in experiment [3], in experiment [17], in experiment [4], in experiment [5] and in [6] was “inactive” in each case. For the same compound, the Potency entry in experiment [7], in [8], in experiment [19], in experiment [11], in experiment [12] and in experiment [13] was “inactive” throughout. Further, the Potency entry in experiment [14] and in experiment [15] was “inactive” in each case. Further, in [2], the result was inactive. Further, the activity change, positive = activation in [18] is 1.79% (inactive). The max response in experiment [10] was 0.334% (inactive).
As to `O=C1CN=C(c2ccccc2)c2cc(Cl)ccc2N1CC1CC1`, the Potency entry in experiment [1], in experiment [4], in experiment [6], in experiment [7], in experiment [8] and in experiment [9] was “inactive” each time. The Potency entry in experiment [11], in [12], in [13], in [14] and in [15] was “inactive” each time. The compound was classed as inactive in [2]. In addition, the Potency in experiment [3] was 94.2 µM (active); in experiment [17], 51 µM (active). Moreover, the activity change, positive = activation in experiment [18] was -41.3% (inactive).
Consider `O=C(CBr)Nc1ccc(Cl)cc1C(=O)c1ccccc1F`, for which the Potency entry in experiment [1], in experiment [16], in [3], in experiment [17], in experiment [4] and in [5] was “inactive” throughout. For the same compound, the Potency result in [6], in experiment [7], in [8], in experiment [19], in experiment [9] and in [11] was “inactive” throughout. The Potency entry in [12], in [13], in [14] and in [15] was “inactive” each time. In addition, the activity change, positive = activation in experiment [18] was -13.3% [at 42.5 µM] (inactive). Further, the max response in experiment [10] is -13.4% (inactive).
For `CCOP(=S)(OCC)Oc1nc(Cl)c(Cl)cc1Cl`, the Potency result in experiment [1], in [6], in experiment [7], in experiment [9], in [12] and in experiment [13] was “inactive” throughout. Also, the Potency result in experiment [14] and in experiment [15] was “inactive” in each case. The compound was called inactive in [2]. Moreover, the Potency in [3] was 56.8 µM (active); in [5], 21.9 µM (active) and inactive; in experiment [8] it was 34.8 µM (active) and inactive; in experiment [10] it was 24.6 µM (active). The max response in [10] is -11.7% (inactive).
